Screening data deposited in PubChem by NMMLSC.
In the library only some 1.2% were active in any assay of this set; here they are far more common.
GSH fluor = compound fluoresces at 488/530 nm on GSH beads; GSH beads flow cytometry, compound fluorescence 488/530 nm; hits give high values; fluorescence (KMESF) at 10 µM; 190,000 tested, 0.25% active; AID 1776; in the data active = fluorescence above about 89;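 also: glutathione beads carrying GST-tagged Bcl family fusion proteins plus one bare bead set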
Avidin bead fluor = avidin bead compound fluorescence profile; Avidin beads, compound fluorescence 488/530 nm, flow cytometry; hits give high values; 220,000 tested, 0.38% active; AID 1775; fluorescence (KMESF) at 10 µM; in the data active = fluorescence above about 47
RGS4-Gao reg = modulates binding of RGS4 to human Galphao; P09471; Multiplexed bead flow cytometry; actives lie on both sides; binding response (% of control), % at 10 µM; 220,000 tested, 0.33% active; AID 1415; in the data active = binding response below about 49% or above about 150%; inactive = in between;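 also: fluorescent Galphao activated with aluminum fluoride binding bead-coupled RGS4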
Target sequence (P09471 whole entry, looked up): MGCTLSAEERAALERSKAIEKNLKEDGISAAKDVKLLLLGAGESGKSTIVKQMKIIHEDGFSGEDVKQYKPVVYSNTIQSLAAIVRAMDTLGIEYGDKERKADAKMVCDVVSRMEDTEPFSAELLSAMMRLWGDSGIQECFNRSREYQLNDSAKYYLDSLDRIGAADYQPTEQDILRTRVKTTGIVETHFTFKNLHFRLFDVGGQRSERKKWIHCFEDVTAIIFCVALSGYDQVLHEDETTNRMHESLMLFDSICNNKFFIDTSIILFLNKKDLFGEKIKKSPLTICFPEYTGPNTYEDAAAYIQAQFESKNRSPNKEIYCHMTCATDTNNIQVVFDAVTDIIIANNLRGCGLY
RGS8-Gao reg = modulates binding of RGS8 to human Galphao; P09471; AID 1423; multiplexed bead flow cytometry; actives lie on both sides; 220,000 tested, 0.34% active; response (percent of control binding), % at 10 µM; in the data active = response below about 60% or above about 140%; inactive = in between;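 also: Galphao activated as the GDP aluminium fluoride complex binding bead-coupled RGS8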
RGS7-Gao reg = regulators of human RGS7-Galphao interaction. Multiplexed bead flow cytometry, RGS7-Galphao binding; actives lie on both sides. P09471. binding response (% of control), % at 10 µM. 220,000 tested, 0.35% active; in the data active = binding response below about 49% or above about 150%; inconclusive = no clear call, values can overlap the other calls; inactive = in between;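 also: fluorescent Galphao held in activated GDP-AlF4 state binding bead-coupled RGS7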
RGS16-Gao HTS = modulates binding between human RGS16 and Galphao | 220,000 tested, 0.38% active | AID 1441 | binding response (% of control), % at 10 µM | O15492+P09471 | bead-based flow cytometry RGS16-Galphao binding, fluorescence; actives lie on both sides;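 also: Galphao activated by GDP with aluminum fluoride before binding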
RGS4-Gao HTS = RGS4-Galphao interaction regulator (human) | shares compounds with RGS16-Gao HTS | multiplexed bead flow cytometry, RGS–Galpha-o binding | RGS4–Galpha-o binding response, % at 10 µM | 1,600 tested, 99% active | AID 1504;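 also: fluorescently labeled Galpha-o bound to GDP with aluminium fluoride binding biotinylated RGS beads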
Biotin-avidin = biotin-avidin bead binding disruption counter-screen. shares compounds with RGS16-Gao HTS. streptavidin beads, fluorescein-biotin binding, flow cytometry. inhibition, % at 10 µM. 1,700 tested, under 10 active. AID 1783;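 active = inhibition above 50%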;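 also: median green fluorescence of gated singlet beads compared with DMSO control wells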
RGS8-Gao single = confirmation of regulators of human RGS8-Galphao interaction; binding response (% of control), % at 10 µM; AID 1836; 1,700 tested, 3% active; shares compounds with RGS16-Gao HTS; bead-based flow cytometry RGS8-Galphao binding, fluorescence; actives lie on both sides; in the data active = binding response below about 72% or above about 130%; inactive = in between;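 also: Galphao activated as GDP AlF4 complex before binding bead RGS8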
RGS7-Gao confirm = RGS7-Galphao interaction regulation, single point confirmation. AID 1837. shares compounds with RGS16-Gao HTS. 1,700 tested, 7.8% active. response (percent of control binding), % at 10 µM. bead-based flow cytometry RGS7-Galphao binding; actives lie on both sides; in the data active = response below about 75% or above about 130%; inactive = in between;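 also: fluorescent Galphao activated with GDP and aluminum fluoride binding bead-coupled RGS7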
RGS16-Gao conf = confirmation of regulators of human RGS16-Galphao interaction; response (% of control binding), % at 10 µM; AID 1838; 1,700 tested, 4% active; shares compounds with RGS16-Gao HTS; bead-based flow cytometry, RGS16-Galphao binding; actives lie on both sides; in the data active = response below about 74% or above about 130%; inactive = in between;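 also: Galphao activated as the GDP aluminium fluoride complex binding bead-coupled RGS16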
RGS4-Gao confirm = confirmation of regulators of human RGS4-Galphao interaction | RGS4-Galphao binding, multiplexed bead flow cytometry; actives lie on both sides | binding response (% of control), % at 10 µM | shares compounds with RGS16-Gao HTS | 1,700 tested, 4% active; in the data active = binding response below about 74% or above about 130%; inactive = in between
RGS19-Gao conf = confirmation of regulators of human RGS19-Galphao interaction; shares compounds with RGS16-Gao HTS; bead-based flow cytometry RGS19-Galphao binding; actives lie on both sides; response (percent of control binding), % at 10 µM; 1,700 tested, 5% active; in the data active = response below about 50% or above about 160%; inactive = in between
Target sequence (P09471 whole entry, looked up): as above
Target sequence (P49795 whole entry, looked up): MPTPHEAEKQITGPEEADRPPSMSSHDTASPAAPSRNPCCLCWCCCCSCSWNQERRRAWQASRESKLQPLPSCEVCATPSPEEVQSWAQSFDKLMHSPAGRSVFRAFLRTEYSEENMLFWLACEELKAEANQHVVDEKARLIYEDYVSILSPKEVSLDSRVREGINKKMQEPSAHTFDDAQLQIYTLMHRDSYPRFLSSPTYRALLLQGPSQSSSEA
A number is an active result; n = inactive; u = inconclusive; x = no result given; [ ] = remark or other dose. Unless noted, no rule for the calls is given here.

SMILES | GSH fluor | Avidin bead fluor | RGS4-Gao reg | RGS8-Gao reg | RGS7-Gao reg | RGS16-Gao HTS | RGS4-Gao HTS | Biotin-avidin | RGS8-Gao single | RGS7-Gao confirm | RGS16-Gao conf | RGS4-Gao confirm | RGS19-Gao conf
O=C(Nc1ccc(F)cc1)N(Cc1ccco1)Cc1cc2cc3c(cc2[nH]c1=O)OCO3 | n | n | n | n | n | n | x | x | x | x | x | x | x
COc1cc(NC(=O)CCc2c(C)nc3nc(C)nn3c2C)cc(OC)c1 | n | n | n | n | n | n | x | x | x | x | x | x | x
Cn1c(C(=O)OC(C(=O)NC2CCCC2)c2cccnc2)cc2sccc21 (stereo not given) | n | n | n | n | n | n | x | x | x | x | x | x | x
Cc1ccc2nc(-c3cc(N)cc(N)c3)oc2c1 | n | n | n | n | n | n | x | x | x | x | x | x | x
CC(C)CC(=O)/C(=C\c1ccc(Cl)cc1Cl)n1cncn1 | n | n | 48 | 42 | n | n | x | n | n | n | n | n | n
COc1ccccc1NC(=O)Cn1c(=O)n(-c2ccccc2)c(=O)c2oc3ccccc3c21 | n | n | n | n | n | n | x | x | x | x | x | x | x
CC(=O)c1ccc(NS(=O)(=O)c2c(C)cc(C)cc2C)cc1 | n | n | n | n | n | n | x | x | x | x | x | x | x
Cc1cc(C)c(C(=O)OCCNC(=O)c2cccnc2)cc1C | n | 215 | n | n | 184[activator] | n | 122 | n | n | n | n | n | n
Cc1nn(-c2ccccc2)c(N)c1Sc1ccccc1[N+](=O)[O-] | n | n | n | n | n | n | x | x | x | x | x | x | x
Cc1ccc(NS(=O)(=O)c2ccc(C)c(C(=O)N3CCN(C)CC3)c2)cc1 | n | n | n | n | n | -37.2 | 69.4 | n | n | n | n | n | n
O=C(NC1CCCCC1)c1ccc(N2CCCC2=O)cc1 | n | n | n | n | n | 211[activator] | 108 | x | x | x | x | x | x
Cc1ccccc1NC(=O)COC(=O)c1cc(=O)c2ccccc2o1 | n | n | 41 | 48 | 37 | n | x | n | n | n | n | n | n
COC(=O)c1ccc(CN2C(=O)C3CCCCC3C2=O)o1 (stereo not given) | n | n | n | n | n | n | x | x | x | x | x | x | x
Cn1cccc1C1Nc2ccccc2NC2=C1C(=O)CC(C)(C)C2 (stereo not given) | n | n | n | 58 | n | n | 60 | n | n | n | n | n | n
Cc1cc(NC(=O)c2ccco2)ccc1-n1cnnn1 | n | n | n | n | n | n | x | x | x | x | x | x | x
O=C1NN=COc2ccccc21 | n | n | n | n | n | n | x | x | x | x | x | x | x
O=C(CNS(=O)(=O)c1c(Cl)cccc1Cl)OCC(=O)N1CCN(c2ccccc2)CC1 | n | n | n | n | n | n | x | x | x | x | x | x | x
COc1ccc(NC(=O)Cn2c(=O)n(-c3ccccc3)c(=O)c3oc4ccccc4c32)c(OC)c1 | n | n | n | n | n | 232.5[activator] | 106.1 | n | n | n | n | n | n
CCOC(=O)c1c(-c2ccccc2)oc2ccc(O)c(CN(C)C)c12 | n | n | n | n | n | n | x | x | x | x | x | x | x
Cc1ccc(-n2c(CCc3nc4ccccc4[nH]3)n[nH]c2=S)cc1 | n | n | n | n | n | n | x | x | x | x | x | x | x
O=C(CCC(=O)OCc1ccc(Cl)cc1)Nc1cccc([N+](=O)[O-])c1 | n | n | n | 58 | 46 | n | 51 | x | x | x | x | x | x
CCOC(=O)c1c(NC(=O)c2cc(-c3ccc(O)cc3)on2)sc(C(C)=O)c1C | n | n | 258[activator] | n | n | 344[activator] | x | n | n | 145[activator] | 196[activator] | 152[activator] | 433[activator]
CCC(C)NS(=O)(=O)c1ccc(OCC(=O)NCc2ccccn2)cc1 (stereo not given) | n | n | n | n | n | n | x | x | x | x | x | x | x
CC1(C)C2CCC1(CS(=O)(=O)NC1CCCC1)C(=O)C2 (stereo not given) | n | n | n | n | n | n | x | x | x | x | x | x | x
CC(=O)c1ccc(NC(=O)C(C)OC(=O)c2ccc3c(c2)nc(C)n3-c2ccccc2)cc1 (stereo not given) | n | n | n | n | n | 219[activator] | 112 | n | n | n | n | n | n
SMILES | GSH fluor | Avidin bead fluor | RGS4-Gao reg | RGS8-Gao reg | RGS7-Gao reg | RGS16-Gao HTS | RGS4-Gao HTS | Biotin-avidin | RGS8-Gao single | RGS7-Gao confirm | RGS16-Gao conf | RGS4-Gao confirm | RGS19-Gao conf
Oc1ccccc1-c1nc(/C=C/c2ccccc2)nn1-c1ccccc1 | n | n | n | n | n | 197[activator] | 107 | n | n | n | n | n | n
Cc1ccccc1-n1c(SCC(=O)NC(N)=O)nc2sc(-c3ccccc3)cc2c1=O | n | n | n | n | n | -3.3 | 80.8 | n | n | n | n | n | n
CCOc1ccc2ncc(C(=O)c3ccc(OC)cc3)c(N3CCN(CC)CC3)c2c1 | 129 | 50 | 359[activator] | n | 309[activator] | 284[activator] | x | n | n | n | n | n | n
COc1ccc2c(CC(=O)OCC(=O)c3ccccc3OC)coc2c1 | n | n | n | n | n | n | x | x | x | x | x | x | x
CCc1ccc(NC(=O)Nc2cccs2)cc1 | n | n | -32 | 5.8 | -11 | -20 | x | n | n | n | n | n | n
c1ccc(-c2ccccc2OCCCN2CCOCC2)cc1 | n | n | n | n | n | n | x | x | x | x | x | x | x
Cc1cc(NC(=O)CSc2ccc3ccccc3c2)no1 | n | x | x | x | x | x | x | n | n | n | n | n | n
Cc1cc(OCC(=O)Nc2ccc(F)c(F)c2)nc(C(C)C)n1 | n | n | -21 | 34 | 2.3 | -13 | x | n | n | n | n | n | n
CCC1(C(=O)OC)NC(c2cccc(F)c2)C2C(=O)N(C)C(=O)C21 (stereo not given) | n | n | n | n | n | n | x | x | x | x | x | x | x
Cc1ccc(C)c(NC(=O)c2ccccc2NS(=O)(=O)c2cc([N+](=O)[O-])ccc2C)c1 | n | n | n | n | n | 188.4[activator] | 103.7 | x | x | x | x | x | x
Cc1cccc(/C=N/NC(=O)Cn2nccc2C)n1 | n | n | n | n | n | n | x | x | x | x | x | x | x
COc1cccc(-n2c(C)nc3cc(C(=O)O)ccc32)c1 | n | 54 | 158[activator] | n | 160[activator] | x | x | n | n | n | n | n | n
O=C1c2ccccc2C(=O)N1CCCCN(C(=O)c1ccc([N+](=O)[O-])cc1)c1ccc(Cl)cc1 | n | n | n | n | n | n | x | x | x | x | x | x | x
COc1ccc(NC(=S)N(CCN2CCCCC2)Cc2ccco2)cc1 | n | n | n | n | n | n | x | x | x | x | x | x | x
Cc1cc(C)c2c(N)c(C(=O)NCC3CCCCC3)sc2n1 | n | n | n | n | n | n | x | x | x | x | x | x | x
